Test results reported in PubChem BioAssay (NCATS).
Results filed as inconclusive are left out. Where a call stands in place of a potency, no number is given. A number with no mark means an inactive call. Activity calls are given as the source filed them. The call rests on the fitted dose curve; in most records, active means well fitted cell-killing curve with a large enough effect; inconclusive means small, poorly fitted or top-dose-only effect, or effect the other way; inactive means no such curve, though single readings can be large or run the other way.

What was measured:
[1] = Quantitative High-Throughput drug screen in 47 multiple myeloma cell lines against the NCATS MIPE library collection: MM1R_ATCC cell viability assay (AID 1918981); further: nearly all actives have a fitted effect of over 35% in size
Method in brief: (§1)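 Plated at 500 cells per well, myeloma lines received MIPE 4.0 compounds by pin tool. Following 48 h culture at 37 °C, CellTiter-Glo luminescence gave viability relative to DMSO and media-only controls.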

[2] = Quantitative High-Throughput drug screen in 47 multiple myeloma cell lines against the NCATS MIPE library collection: LP1_DSMZ cell viability assay (AID 1918982); further: nearly all actives have a fitted effect of over 35% in size
Method in brief: as §1

[3] = Quantitative High-Throughput drug screen in 47 multiple myeloma cell lines against the NCATS MIPE library collection: KMS28PE_JCRB cell viability assay (AID 1918983); further: nearly all actives have a fitted effect of over 35% in size
Method in brief: as §1

[4] = Quantitative High-Throughput drug screen in 47 multiple myeloma cell lines against the NCATS MIPE library collection: OCIMY7_PLB cell viability assay (AID 1918987); further: nearly all actives have a fitted effect of over 65% in size
Method in brief: as §1

[5] = Quantitative High-Throughput drug screen in 47 multiple myeloma cell lines against the NCATS MIPE library collection: SKMM1_PLB cell viability assay (AID 1919863); settings: SKMM1 myeloma viability, CellTiter-Glo ATP, 48 h; viability: active compounds read low; further: nearly all actives have a fitted effect of over 35% in size; on viability: series mostly up to about 46 µM
Method in brief: as §1

[6] = Quantitative High-Throughput drug screen in 47 multiple myeloma cell lines against the NCATS MIPE library collection: XG1_PLB cell viability assay (AID 1919866); further: nearly all actives have a fitted effect of over 35% in size
Method in brief: as §1

[7] = Quantitative High-Throughput drug screen in 47 multiple myeloma cell lines against the NCATS MIPE library collection: VP6_DJ cell viability assay (AID 1919867); further: nearly all actives have a fitted effect of over 40% in size
Method in brief: as §1

[8] = Quantitative High-Throughput drug screen in 47 multiple myeloma cell lines against the NCATS MIPE library collection: PE2_PLB cell viability assay (AID 1919869); further: nearly all actives have a fitted effect of over 35% in size
Method in brief: as §1

[9] = Quantitative High-Throughput drug screen in 47 multiple myeloma cell lines against the NCATS MIPE library collection: PCM6_Riken cell viability assay (AID 1919870); further: nearly all actives have a fitted effect of over 30% in size
Method in brief: as §1

[10] = Quantitative High-Throughput drug screen in 47 multiple myeloma cell lines against the NCATS MIPE library collection: OPM2_DSMZ cell viability assay (AID 1919872); further: nearly all actives have a fitted effect of over 30% in size
Method in brief: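 Approved and investigational drugs from MIPE 4.0 were added by pin tool to 500 cells per well. After 48 hours at 37C, ATP-based CellTiter-Glo luminescence indicated remaining viability.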

[11] = Quantitative High-Throughput drug screen in 47 multiple myeloma cell lines against the NCATS MIPE library collection: L363_DSMZ cell viability assay (AID 1918984); further: nearly all actives have a fitted effect of over 40% in size
Method in brief: as §1

[12] = Quantitative High-Throughput drug screen in 47 multiple myeloma cell lines against the NCATS MIPE library collection: OCIMY5_PLB cell viability assay (AID 1918988); further: nearly all actives have a fitted effect of over 65% in size
Method in brief: as §1

[13] = Quantitative High-Throughput drug screen in 47 multiple myeloma cell lines against the NCATS MIPE library collection: OPM1_PLB cell viability assay (AID 1918989); further: nearly all actives have a fitted effect of over 40% in size
Method in brief: as §1

[14] = Quantitative High-Throughput drug screen in 47 multiple myeloma cell lines against the NCATS MIPE library collection: U266_ATCC cell viability assay (AID 1919864); further: nearly all actives have a fitted effect of over 35% in size
Method in brief: as §1

[15] = Quantitative High-Throughput drug screen in 47 multiple myeloma cell lines against the NCATS MIPE library collection: XG6_PLB cell viability assay (AID 1919865); further: nearly all actives have a fitted effect of over 40% in size
Method in brief: as §1

[16] = Quantitative High-Throughput drug screen in 47 multiple myeloma cell lines against the NCATS MIPE library collection: RPMI8226_ATCC cell viability assay (AID 1919871); further: nearly all actives have a fitted effect of over 30% in size
Method in brief: as §1

[17] = Quantitative High-Throughput drug screen in 47 multiple myeloma cell lines against the NCATS MIPE library collection: UTMC2_PLB cell viability assay (AID 1919868); further: nearly all actives have a fitted effect of over 55% in size
Method in brief: as §1

[18] = Quantitative High-Throughput drug screen in 47 multiple myeloma cell lines against the NCATS MIPE library collection: KMS34_JCRB cell viability assay (AID 1918985); further: nearly all actives have a fitted effect of over 40% in size
Method in brief: as §1
Potency means the concentration at half of the fitted maximal effect.

Row | SMILES | Potency [1] | Potency [2] | Potency [3] | Potency [4] | viability [5] | Potency [6] | Potency [7] | Potency [8] | Potency [9] | Potency [10] | Potency [11] | Potency [12] | Potency [13] | Potency [14] | Potency [15] | Potency [16] | Potency [5] | Potency [17] | Potency [18]
1 | O=C(O)c1cc(=O)c2c(OCC(O)COc3cccc4oc(C(=O)O)cc(=O)c34)cccc2o1 | inactive | inactive | inactive | inactive | 125% | inactive | 5.26 µM (active) | inactive | inactive | inactive |  |  |  |  |  |  |  |  | 
2 | CCC(C)(Oc1ccc(C2(c3ccc(OC(C)(CC)C(=O)O)cc3)CCCCC2)cc1)C(=O)O (centres undefined) | inactive | inactive |  |  | 130% | inactive | inactive | inactive |  | inactive | inactive | inactive | inactive | inactive | inactive | inactive |  |  | 
3 | Nc1ccn([C@@H]2O[C@H](CO)[C@@H](O)C2O)c(=O)n1 (some centres undefined) | inactive |  | inactive | inactive | 123% | inactive | inactive | inactive | inactive | inactive |  |  | inactive | inactive | inactive | inactive |  |  | 
4 | CN1CCC(=C2c3ccccc3CCc3sccc32)CC1 | inactive | inactive |  |  | 99.6% | 18.7 µM (active) |  | inactive |  | inactive |  | inactive | 18.7 µM (active) |  | inactive | 16.6 µM (active) |  |  | 
5 | CC(C)(S)[C@@H](N)C(=O)O |  | inactive | inactive | inactive | 133% | inactive | inactive | inactive | inactive | inactive | inactive |  | inactive |  | inactive | inactive |  |  | 
6 | CC1=C(C)C(=O)C(C(CCCCCC(=O)O)c2ccccc2)=C(C)C1=O (centres undefined) |  |  | inactive |  | 86.2% | inactive | 3.72 µM (active) |  | 2.09 µM (active) |  |  |  | 14.8 µM (active) |  | inactive |  |  |  | 
7 | O=C(NC(Cc1cc(=O)[nH]c2ccccc12)C(=O)O)c1ccc(Cl)cc1 (centres undefined) | inactive | inactive |  |  | 118% | 23.5 µM (active) |  | inactive |  | inactive |  | 14.8 µM (active) | inactive |  | 26.4 µM (active) |  |  |  | 
8 | O=C(CCc1ccc(O)cc1)c1c(O)cc(O)cc1O | 0.148 µM (active) |  |  | 0.148 µM (active) |  | 0.132 µM (active) | 0.418 µM (active) | 5.26 µM (active) | 0.235 µM (active) | 3.32 µM (active) | 0.935 µM (active) | 0.132 µM (active) | 1.18 µM (active) | inactive | 0.118 µM (active) | 4.69 µM (active) | 1.05 µM (active) | 0.332 µM (active) | 
9 | COc1cc2c(cc1OC)C1CC(=O)C(CC(C)C)CN1CC2 (centres undefined) | inactive | inactive |  |  |  | inactive |  | inactive |  |  |  |  | inactive |  | inactive | 5.9 µM (active) |  |  | 
10 | Clc1ccc(C(Cn2ccnc2)OCc2ccsc2Cl)c(Cl)c1 (centres undefined) |  |  |  |  |  | 23.5 µM (active) |  |  | 16.6 µM (active) |  |  | 26.4 µM (active) |  |  |  |  | 13.2 µM (active) |  | inactive
11 | CCCCCCCCCCCCCCCCCCCCCCO | inactive |  |  |  |  | inactive | inactive | inactive | inactive | inactive | inactive | inactive | inactive |  | inactive | inactive |  |  | inactive
12 | NC(=O)Cc1cccc(C(=O)c2ccccc2)c1N | inactive | inactive | inactive |  | 121% | inactive |  |  | inactive |  | inactive | 4.69 µM (active) |  |  | inactive | inactive |  |  | 
13 | C[C@H](Cn1cnc2c(N)ncnc21)OCP(=O)(O)O | inactive |  |  |  |  | inactive | inactive | inactive |  | inactive | inactive | inactive | inactive |  |  |  |  | inactive | inactive
14 | Cc1ccc(NC(=O)c2ccc(CN3CCN(C)CC3)cc2)cc1Nc1nccc(-c2cccnc2)n1 | inactive |  |  |  |  |  | 23.5 µM (active) |  | 18.7 µM (active) | inactive |  |  |  |  |  | inactive |  |  | 
15 | Cc1ccc(Nc2nccc(N(C)c3ccc4c(C)n(C)nc4c3)n2)cc1S(N)(=O)=O |  |  |  | 18.7 µM (active) |  | 9.35 µM (active) | 16.6 µM (active) | 16.6 µM (active) | 4.69 µM (active) |  | 11.8 µM (active) | 16.6 µM (active) | 14.8 µM (active) |  |  | 14.8 µM (active) |  |  | 
16 | COc1ccccc1N1CCN(CCN(C(=O)C2CCCCC2)c2ccccn2)CC1 |  | inactive |  | 7.43 µM (active) | 126% | 7.43 µM (active) | 5.9 µM (active) |  |  | inactive |  |  | inactive |  |  | inactive |  | inactive | 
17 | CCCCc1ccc2nc(NC(=O)OC)[nH]c2c1 | 0.059 µM (active) | 0.0187 µM (active) | 0.0148 µM (active) |  |  |  | 0.0047 µM (active) | 0.0418 µM (active) | 0.0935 µM (active) | 0.0166 µM (active) |  | 0.0037 µM (active) |  | 0.743 µM (active) |  | 0.418 µM (active) | 0.0469 µM (active) |  | 0.0148 µM (active)
